Laboratory results: PubChem BioAssay (NCATS)
Results filed as inconclusive are left out. Calls of active or inactive are those of the source. Calls come from the whole dose curve.

target: Peroxisome proliferator-activated receptor delta (Homo sapiens) (UniProt Q03181); experiment: qHTS assay for small molecule agonists of peroxisome proliferator-activated receptor delta signaling (AID 588534); conditions: HEK293T PPARdelta-UAS-bla, beta-lactamase ratio, 18 h; series mostly up to 76.7 µM; activation: at the top concentration;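 note: 0% = DMSO basal wells and 100% = positive control agonist at 10 µM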
How it was run: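 Cell-based beta-lactamase reporter assay run in agonist mode: cells seeded and incubated 5 hrs at 37 C, compounds added and incubated 18 hrs at 37 C. CCF4 dye fluorescence read after 2 hrs at RT; EC50 and efficacy from Hill fits.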

Sequence of Peroxisome proliferator-activated receptor delta (Homo sapiens) (Q03181 whole entry, looked up): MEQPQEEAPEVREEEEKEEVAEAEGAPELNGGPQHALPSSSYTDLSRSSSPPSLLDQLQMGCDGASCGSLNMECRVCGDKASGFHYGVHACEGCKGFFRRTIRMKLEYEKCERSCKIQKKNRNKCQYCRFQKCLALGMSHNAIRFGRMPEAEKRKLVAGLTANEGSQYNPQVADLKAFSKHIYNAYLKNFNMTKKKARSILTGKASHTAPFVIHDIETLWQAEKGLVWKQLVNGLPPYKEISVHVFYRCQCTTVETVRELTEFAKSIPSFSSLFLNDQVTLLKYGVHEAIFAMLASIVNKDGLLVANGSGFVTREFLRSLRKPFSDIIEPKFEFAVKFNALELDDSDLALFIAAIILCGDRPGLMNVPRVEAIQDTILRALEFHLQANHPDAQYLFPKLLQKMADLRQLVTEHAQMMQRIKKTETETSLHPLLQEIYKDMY

Row | SMILES | activation | outcome
1 | CC(=O)OCc1ccco1 | -2.84% (inactive) | 
2 | BrC/C=C/CBr | 2.97% (inactive) | 
3 | C[Si](Cl)(Cl)[Si](C)(Cl)Cl | 1.29% (inactive) | 
4 | CC(C)(O)C(=O)O | -0.367% (inactive) | 
5 | Cc1cc(Nc2ccc(O)cc2)ccc1N | -2.68% (inactive) | 
6 | COC(=O)c1ccccc1 | -1.24% (inactive) | 
7 | C[Si]1(C)O[Si](C)(C)O[Si](C)(C)O[Si](C)(C)O[Si](C)(C)O1 | 1.92% (inactive) | 
8 | Cc1cscn1 | 4.87% (inactive) | 
9 | CCCCC(C=O)CC (centres undefined) | -8.28% (inactive) | 
10 | CC(C)Nc1ccccc1 | 11.5% (inactive) | 
11 | O=c1oc(=O)c2cc3c(=O)oc(=O)c3cc12 | -2.01% (inactive) | 
12 | CCCCCNCCCCC |  | inactive
13 | NC(=O)NC(N)=O | 3.69% (inactive) | 
14 | CO[Si](OC)(OC)c1ccccc1 | 1.88% (inactive) | 
15 | OCCNCCO |  | inactive
16 | Nc1cc([N+](=O)[O-])ccc1C(=O)O |  | inactive
17 | CCCCCCCC/C=C\CCCCCCCCCCCCC | -3.56% (inactive) | 
18 | CCC(Cl)CC(Cl)C(Cl)C(Cl)C(Cl)C(C)Cl (centres undefined) | 8.91% (inactive) | 
19 | Brc1cc(Oc2cc(Br)c(Br)c(Br)c2Br)c(Br)c(Br)c1Br |  | inactive
20 | CSc1ccc(C=O)cc1 | 12.5% (inactive) | 

Row | SMILES | activation | outcome
21 | O=C(Cl)c1ccc([N+](=O)[O-])cc1 | -1.98% (inactive) | 
22 | Nc1ccc(Cl)cc1[N+](=O)[O-] | 7.61% (inactive) | 
23 | O=C(O)CN(CCCN(CC(=O)O)CC(=O)O)CC(=O)O | 9.57% (inactive) | 
24 | CC(C)(O)CCC(C)(C)O | 0.668% (inactive) | 
25 | CCCCCCCC/C=C\CCCCCCCC(=O)OC[C@@H](O)[C@H]1OC[C@H](O)[C@H]1O | 0.755% (inactive) | 
26 | Cc1c(N)cccc1[N+](=O)[O-] | 6.43% (inactive) | 
27 | CCCCCCN | 2.91% (inactive) | 
28 | CC(=O)c1cc(C)oc1C | -2.59% (inactive) | 
29 | Cc1ccccc1C(=O)O | -8.05% (inactive) | 
30 | CCc1ccccc1 | -0.0958% (inactive) | 
31 | CNc1ccccc1 | -5.3% (inactive) | 
32 | O=C(Cl)c1c(Cl)cccc1Cl | -4.13% (inactive) | 
33 | CCOC(=O)COc1cc(-n2ncc(C(F)(F)F)c(C)c2=O)c(F)cc1Cl | 7.99% (inactive) | 
34 | CC(C)N(C)C | -3.05% (inactive) | 
35 | CC/C=C1/OC(=O)c2ccccc21 | -0.941% (inactive) | 
36 | COCC(=O)O |  | inactive
37 | CCCCCCCCN | 4.19% (inactive) | 
38 | CC(=O)Nc1cccc(C)c1 | 0.0454% (inactive) | 
39 | O=C(O)c1cc(Cl)cc(Cl)c1 | 10.7% (inactive) | 
